In assay [1] the target is human Peroxisome Proliferator-activated Receptor alpha (PPARa), PPARA (gene 5465) (UniProt Q07869). Kind of assay: ATG_PPARa_TRANS: Attagene TRANS-FACTORIAL HepG2 Assay for human Peroxisome Proliferator-activated Receptor alpha (PPARa) (AID 2283001; active = hit-call score of the fitted dose curve at least 0.9, where 1 is the maximum). In a few lines:
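Read-out is fluorescence of reporter cDNA fragments resolved by capillary electrophoresis after RT-PCR. Human HepG2 liver cells carried transfected PPARa-Gal4 chimera and GAL4-UAS reporter units, treated 24 h; activity scored as increase over DMSO.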

Read-out in assay [2]: Intercellular Adhesion Molecule 1 (ICAM1), ICAM1 (gene 3383)
Briefly: BSK_3C_ICAM1: BioMAP Diversity Plus: 3C Assay for Intercellular Adhesion Molecule 1 (ICAM1) Biomarker Activity (AID 2283003). To be noted: primary human endothelial cells (HUVEC); actives raise or lower the signal. In a few lines: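 ICAM-1 levels measured by ELISA after HUVEC cultures in the 3C system had been dosed for 24 h. Gain or loss of signal relative to DMSO was fitted in both directions.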

Assay [3] has as its target human Retinoic Acid Receptor beta (RARb), RARB (gene 5915) (UniProt P10826). Kind of assay: ATG_RARb_TRANS: Attagene TRANS-FACTORIAL HepG2 Assay for human Retinoic Acid Receptor beta (AID 2283004; active = hit-call score of the fitted dose curve at least 0.9, where 1 is the maximum). The method in brief: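 HepG2, transient MRTU transfection, NR–Gal4 chimera, 24 h treatment; RT-PCR plus CE fluorescence detection of reporter mRNA; gain of signal vs DMSO.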

A short description of assay [4]: BSK_3C_Proliferation: Cell Proliferation Assessment in the BioMAP Diversity Plus: 3C Assay (AID 2283006). Particulars: primary human endothelial cells (HUVEC). The method in brief: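 Read-out is total protein by SRB absorbance at 560 nm, taken as a proxy for relative cell number. Primary human umbilical vein endothelium cultured below confluence was dosed for 48 h, TCA-fixed and SRB-stained; curves were fitted bidirectionally versus DMSO.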

For assay [5], the target named is Peroxisome proliferator-activated receptor gamma (Homo sapiens) (UniProt P37231). Briefly: ATG_PPARg_TRANS: Attagene TRANS-FACTORIAL HepG2 Assay for human Peroxisome Proliferator-activated Receptor-gamma (PPARg) (AID 2283007; active = hit-call score of the fitted dose curve at least 0.9, where 1 is the maximum). The method in brief: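 Multiplexed reporter transcription units in HepG2, 24 h dosing, reporter transcripts quantified by fluorescent RT-PCR and capillary electrophoresis. Increase over DMSO scored.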

For assay [6], the target named is Nuclear receptor subfamily 1 group I member 2 (Homo sapiens) (UniProt O75469). Kind of assay: ATG_PXR_TRANS: Attagene TRANS-FACTORIAL HepG2 Assay for human Pregnane X Receptor (PXR) (AID 2283008; active = hit-call score of the fitted dose curve at least 0.9, where 1 is the maximum). The method in brief: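 Measures mRNA induction of a GAL4-UAS-driven reporter in human HepG2 cells transiently expressing PXR fused to Gal4, following 24 h treatment. DMSO served as negative control and baseline.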

Assay [7] concerns the target human Retinoic Acid Receptor gamma (RARg), RARG (gene 5916) (UniProt P13631). Briefly: ATG_RARg_TRANS: Attagene TRANS-FACTORIAL HepG2 Assay for human Retinoic Acid Receptor gamma (RARg) (AID 2283009; active = hit-call score of the fitted dose curve at least 0.9, where 1 is the maximum). In a few lines:
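Transient transfection of HepG2 with multi-reporter constructs, then 24 h chemical treatment. Total RNA isolated, reverse-transcribed, PCR-amplified, fluorescently labelled and resolved by capillary electrophoresis; activity scored as mRNA induction versus DMSO.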

Assay [8] deals with human RAR-related Orphan Receptor gamma (RORg), RORC (gene 6097) (UniProt P51449). Kind of assay: ATG_RORg_TRANS: Attagene TRANS-FACTORIAL HepG2 Assay for human RAR-related Orphan Receptor gamma (RORg) (AID 2283011; active = hit-call score of the fitted dose curve at least 0.9, where 1 is the maximum). In a few lines:
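Activity is scored as increase in GAL4-UAS reporter mRNA over DMSO, detected by fluorescent RT-PCR and capillary electrophoresis in HepG2 cells transiently expressing a RORg-Gal4 chimera, 24 h after dosing.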

In assay [9] the target is Retinoic acid receptor RXR-alpha (Homo sapiens) (UniProt P19793). Kind of assay: ATG_RXRa_TRANS: Attagene TRANS-FACTORIAL HepG2 Assay for human Retinoid X Receptor alpha (RXRa) (AID 2283012; active = hit-call score of the fitted dose curve at least 0.9, where 1 is the maximum). The method in brief: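 Transient transfection of human HepG2 with multiple GAL4-UAS reporter constructs; 24 h compound exposure; total RNA isolated, reverse-transcribed, PCR-amplified, 6-FAM labelled, HpaI-cut, resolved by capillary electrophoresis. Positive-direction fit versus DMSO.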

Read-out in assay [10]: E-selectin (Homo sapiens) (UniProt P16581)
Briefly: BSK_3C_Eselectin: BioMAP Diversity Plus: 3C Assay for Eselectin Biomarker Activity (AID 2283015).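 Also: cell surface E-selectin protein quantified by ELISA 24 h after dosing.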 Particulars: primary human endothelial cells (HUVEC); actives raise or lower the signal. In a few lines: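 Human vascular endothelium from umbilical vein is exposed to test chemicals for 24 h. E-selectin levels are read by ELISA and compared with DMSO controls.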

Read-out in assay [11]: Interleukin-1 alpha (IL1a), IL1A (gene 3552)
Kind of assay: BSK_BE3C_IL1a: BioMAP Diversity Plus: BE3C Assay for Interleukin-1 alpha (IL1a) Biomarker Activity (AID 2283016). To be noted: primary human bronchial epithelial cells; actives raise or lower the signal. The method in brief:
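BE3C primary human bronchial epithelium; cpd 24 h; IL-1a by ELISA; bidirectional fit vs DMSO; parallel SRB (0.1% SRB, 10% TCA fix, 560 nm) for cytotoxicity.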

Read-out in assay [12]: Monocyte Chemoattractant Protein-1 (MCP1), CCL2 (gene 6347)
Kind of assay: BSK_3C_MCP1: BioMAP Diversity Plus: 3C Assay for Monocyte Chemoattractant Protein-1 (MCP1) Biomarker Activity (AID 2283017). To be noted: primary human endothelial cells (HUVEC); actives raise or lower the signal. In a few lines:
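Endothelial cells from human umbilical vein are dosed with chemical, cultured 24 h, then assayed for MCP-1 by ELISA; both increases and decreases are modelled against DMSO controls.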

Read-out in assay [13]: Monocyte Chemoattractant Protein-1 (MCP1), CCL2 (gene 6347)
Briefly: BSK_4H_MCP1: BioMAP Diversity Plus: 4H Assay for Monocyte Chemoattractant Protein-1 (MCP1) Biomarker Activity (AID 2283018). To be noted: primary human endothelial cells (HUVEC); actives raise or lower the signal. The method in brief: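 ELISA read-out of MCP-1 from human vascular endothelial primary cells taken at 24 hours after compound exposure. Activity was fitted in both directions relative to DMSO, which served as negative control.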

Read-out in assay [14]: Human Leukocyte Antigen - DR isotype (HLADR), HLA-DRA (gene 3122)
Kind of assay: BSK_3C_HLADR: BioMAP Diversity Plus: 3C Assay for Human Leukocyte Antigen - DR isotype (HLADR) Biomarker Activity (AID 2283019).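 Also: ELISA of cell-surface HLA-DR on HUVEC 24 h after dosing.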 To be noted: primary human endothelial cells (HUVEC); actives raise or lower the signal. The method in brief:
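Endothelial cells from human umbilical vein are treated with test chemical; after 24 h, HLA-DR levels are measured by ELISA. Data are fitted in both directions using DMSO as the baseline.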

The target of assay [15] is human Peroxisome Proliferator-activated Receptor delta (PPARd), PPARD (gene 5467) (UniProt Q03181). Kind of assay: ATG_PPARd_TRANS: Attagene TRANS-FACTORIAL HepG2 Assay for human Peroxisome Proliferator-activated Receptor delta (PPARd) (AID 2283002; active = hit-call score of the fitted dose curve at least 0.9, where 1 is the maximum). The method in brief: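 Read-out is induced reporter mRNA, quantified by RT-PCR with fluorescent labelling and capillary electrophoresis after 24 h dosing. Cells are HepG2 transiently carrying multiple GAL4-UAS reporter units driven by exogenous NR-GAL4 chimeras; DMSO serves as baseline.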

Assay [16] addresses human Retinoid X Receptor beta (RXRb), RXRB (gene 6257) (UniProt P28702). Briefly: ATG_RXRb_TRANS: Attagene TRANS-FACTORIAL HepG2 Assay for human Retinoid X Receptor beta (RXRb) (AID 2283013; active = hit-call score of the fitted dose curve at least 0.9, where 1 is the maximum). The method in brief:
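Transfect HepG2 with GAL4-UAS multi-reporter constructs (chimeric NR-Gal4, TRANS format); dose compound 24 h; isolate RNA, RT-PCR, FAM primer extension, HpaI digest; quantify by capillary electrophoresis; positive direction vs DMSO.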

Assay [17] deals with human Thyroid Receptor alpha (THRa1), THRA (gene 7067) (UniProt P10827). Briefly: ATG_THRa1_TRANS: Attagene TRANS-FACTORIAL HepG2 Assay for human Thyroid Receptor alpha (THRa1) (AID 2283014; active = hit-call score of the fitted dose curve at least 0.9, where 1 is the maximum). The method in brief:
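First, HepG2 cells receive multiple GAL4-UAS reporter units and the chimeric receptor. They are then dosed for 24 h, after which RNA is reverse-transcribed, amplified, labelled, HpaI-cut and sized by capillary electrophoresis; gain relative to DMSO is scored.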

Read-out in assay [18]: Interleukin-8 (IL8), CXCL8 (gene 3576)
Kind of assay: BSK_3C_IL8: BioMAP Diversity Plus: 3C Assay for Interleukin-8 (IL8) Biomarker Activity (AID 2283020). Particulars: primary human endothelial cells (HUVEC); actives raise or lower the signal. The method in brief: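 ELISA read-out of IL-8 from human umbilical vein endothelium, measured 24 h after chemical dosing. Activity is expressed relative to DMSO negative control, with both increases and decreases fitted.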

Assay [19] concerns the target Retinoic acid receptor alpha (Homo sapiens) (UniProt P10276). Briefly: ATG_RARa_TRANS: Attagene TRANS-FACTORIAL HepG2 Assay for human Retinoic Acid Receptor alpha (RARa) (AID 2283005; active = hit-call score of the fitted dose curve at least 0.9, where 1 is the maximum). The method in brief:
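Reporter transcripts, measured by RT-PCR with fluorescent labeling and capillary electrophoresis after 24 h dosing, reflect activity of an exogenous human RARa–GAL4 fusion in transiently transfected HepG2. Fitted for increase relative to DMSO.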

Structures are written as SMILES. Results filed as inconclusive are left out. Active and inactive are the calls of the source. The calls were made as follows, unless noted: active = hit-call score of the fitted dose curve at least 0.9, where 1 is the maximum; inactive = score below 0.9.

Sequence of human RAR-related Orphan Receptor gamma (RORg), RORC (gene 6097) (P51449 whole entry, looked up, the tested form may be a part): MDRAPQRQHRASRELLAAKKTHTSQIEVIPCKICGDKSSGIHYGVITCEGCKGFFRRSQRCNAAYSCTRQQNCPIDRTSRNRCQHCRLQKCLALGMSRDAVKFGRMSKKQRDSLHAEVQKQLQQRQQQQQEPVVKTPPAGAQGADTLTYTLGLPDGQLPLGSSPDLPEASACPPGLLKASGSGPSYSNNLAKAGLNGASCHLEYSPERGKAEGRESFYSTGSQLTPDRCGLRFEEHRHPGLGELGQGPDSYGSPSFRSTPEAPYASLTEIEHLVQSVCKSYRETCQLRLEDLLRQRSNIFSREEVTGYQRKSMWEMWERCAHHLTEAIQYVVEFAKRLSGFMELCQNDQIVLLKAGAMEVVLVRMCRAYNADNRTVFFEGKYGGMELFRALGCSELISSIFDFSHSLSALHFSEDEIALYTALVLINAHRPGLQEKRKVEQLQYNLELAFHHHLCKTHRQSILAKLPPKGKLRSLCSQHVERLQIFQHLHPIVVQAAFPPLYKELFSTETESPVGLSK
Sequence of Peroxisome proliferator-activated receptor gamma (Homo sapiens) (P37231 whole entry, looked up): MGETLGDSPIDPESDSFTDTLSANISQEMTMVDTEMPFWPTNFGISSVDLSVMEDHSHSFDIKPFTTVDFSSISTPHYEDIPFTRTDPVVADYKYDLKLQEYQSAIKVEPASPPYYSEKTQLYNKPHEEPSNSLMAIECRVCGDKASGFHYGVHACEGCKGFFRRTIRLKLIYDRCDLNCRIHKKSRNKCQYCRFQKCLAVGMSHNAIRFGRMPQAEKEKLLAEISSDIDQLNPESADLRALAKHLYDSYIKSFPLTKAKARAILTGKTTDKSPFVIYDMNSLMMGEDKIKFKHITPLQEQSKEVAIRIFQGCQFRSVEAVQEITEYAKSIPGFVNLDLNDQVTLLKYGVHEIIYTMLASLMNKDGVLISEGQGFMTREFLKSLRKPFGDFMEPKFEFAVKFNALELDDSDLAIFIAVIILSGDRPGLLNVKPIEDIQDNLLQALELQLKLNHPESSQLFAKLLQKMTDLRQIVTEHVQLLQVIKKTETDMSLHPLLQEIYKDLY
Sequence of human Thyroid Receptor alpha (THRa1), THRA (gene 7067) (P10827 whole entry, looked up, the tested form may be a part): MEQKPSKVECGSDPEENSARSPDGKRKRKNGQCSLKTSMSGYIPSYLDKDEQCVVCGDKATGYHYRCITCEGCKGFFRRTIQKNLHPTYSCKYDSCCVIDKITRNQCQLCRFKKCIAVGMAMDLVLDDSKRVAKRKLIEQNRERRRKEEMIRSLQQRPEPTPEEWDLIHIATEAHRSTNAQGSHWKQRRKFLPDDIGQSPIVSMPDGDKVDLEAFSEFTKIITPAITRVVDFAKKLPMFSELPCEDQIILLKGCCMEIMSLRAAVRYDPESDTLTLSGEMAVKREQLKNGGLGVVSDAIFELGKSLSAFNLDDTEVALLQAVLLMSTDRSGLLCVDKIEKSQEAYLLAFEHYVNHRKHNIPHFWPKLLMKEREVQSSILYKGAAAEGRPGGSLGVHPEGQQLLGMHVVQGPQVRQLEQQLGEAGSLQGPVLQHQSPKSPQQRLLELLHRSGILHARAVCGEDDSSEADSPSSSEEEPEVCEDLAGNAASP
Sequence of human Retinoid X Receptor beta (RXRb), RXRB (gene 6257) (P28702 whole entry, looked up, the tested form may be a part): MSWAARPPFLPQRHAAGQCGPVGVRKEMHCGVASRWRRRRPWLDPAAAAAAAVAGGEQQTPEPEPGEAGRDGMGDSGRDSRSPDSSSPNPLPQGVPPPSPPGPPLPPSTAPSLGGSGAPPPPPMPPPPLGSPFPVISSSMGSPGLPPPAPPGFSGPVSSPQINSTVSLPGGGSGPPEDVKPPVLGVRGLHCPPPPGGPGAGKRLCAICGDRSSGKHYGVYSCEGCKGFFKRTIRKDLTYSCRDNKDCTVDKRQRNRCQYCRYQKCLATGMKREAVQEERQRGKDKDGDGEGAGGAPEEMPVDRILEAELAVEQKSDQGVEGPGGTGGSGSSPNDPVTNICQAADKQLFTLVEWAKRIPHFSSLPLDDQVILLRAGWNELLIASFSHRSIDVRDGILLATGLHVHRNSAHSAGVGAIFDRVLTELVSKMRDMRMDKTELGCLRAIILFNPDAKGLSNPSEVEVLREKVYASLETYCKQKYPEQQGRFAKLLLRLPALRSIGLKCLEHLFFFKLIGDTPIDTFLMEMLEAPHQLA
Sequence of Retinoic acid receptor RXR-alpha (Homo sapiens) (P19793 whole entry, looked up, the tested form may be a part): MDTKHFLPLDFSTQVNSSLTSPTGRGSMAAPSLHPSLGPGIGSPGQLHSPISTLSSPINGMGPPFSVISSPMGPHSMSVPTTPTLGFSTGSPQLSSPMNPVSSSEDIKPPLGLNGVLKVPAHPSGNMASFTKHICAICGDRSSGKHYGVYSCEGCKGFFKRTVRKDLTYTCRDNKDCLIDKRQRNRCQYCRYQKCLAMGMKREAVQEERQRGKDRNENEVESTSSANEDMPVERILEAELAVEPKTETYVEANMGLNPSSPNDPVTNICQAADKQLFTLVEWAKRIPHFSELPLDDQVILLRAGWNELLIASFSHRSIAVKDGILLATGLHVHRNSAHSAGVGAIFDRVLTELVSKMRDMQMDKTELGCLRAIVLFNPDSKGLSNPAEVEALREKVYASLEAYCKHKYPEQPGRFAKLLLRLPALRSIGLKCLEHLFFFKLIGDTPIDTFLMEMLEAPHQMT
Sequence of human Retinoic Acid Receptor beta (RARb), RARB (gene 5915) (P10826 whole entry, looked up, the tested form may be a part): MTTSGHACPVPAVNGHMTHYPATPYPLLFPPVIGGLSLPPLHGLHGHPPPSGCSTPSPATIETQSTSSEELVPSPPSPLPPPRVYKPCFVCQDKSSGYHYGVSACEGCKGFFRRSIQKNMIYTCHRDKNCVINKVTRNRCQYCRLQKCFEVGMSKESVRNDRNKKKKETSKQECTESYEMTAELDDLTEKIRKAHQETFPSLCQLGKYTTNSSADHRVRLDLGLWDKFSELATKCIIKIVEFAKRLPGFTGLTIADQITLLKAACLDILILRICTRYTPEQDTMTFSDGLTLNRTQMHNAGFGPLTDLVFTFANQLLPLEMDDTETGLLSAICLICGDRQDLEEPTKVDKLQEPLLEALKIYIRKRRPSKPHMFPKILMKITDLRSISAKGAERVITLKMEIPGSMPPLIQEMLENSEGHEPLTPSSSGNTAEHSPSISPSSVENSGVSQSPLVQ
Sequence of E-selectin (Homo sapiens) (P16581 whole entry, looked up): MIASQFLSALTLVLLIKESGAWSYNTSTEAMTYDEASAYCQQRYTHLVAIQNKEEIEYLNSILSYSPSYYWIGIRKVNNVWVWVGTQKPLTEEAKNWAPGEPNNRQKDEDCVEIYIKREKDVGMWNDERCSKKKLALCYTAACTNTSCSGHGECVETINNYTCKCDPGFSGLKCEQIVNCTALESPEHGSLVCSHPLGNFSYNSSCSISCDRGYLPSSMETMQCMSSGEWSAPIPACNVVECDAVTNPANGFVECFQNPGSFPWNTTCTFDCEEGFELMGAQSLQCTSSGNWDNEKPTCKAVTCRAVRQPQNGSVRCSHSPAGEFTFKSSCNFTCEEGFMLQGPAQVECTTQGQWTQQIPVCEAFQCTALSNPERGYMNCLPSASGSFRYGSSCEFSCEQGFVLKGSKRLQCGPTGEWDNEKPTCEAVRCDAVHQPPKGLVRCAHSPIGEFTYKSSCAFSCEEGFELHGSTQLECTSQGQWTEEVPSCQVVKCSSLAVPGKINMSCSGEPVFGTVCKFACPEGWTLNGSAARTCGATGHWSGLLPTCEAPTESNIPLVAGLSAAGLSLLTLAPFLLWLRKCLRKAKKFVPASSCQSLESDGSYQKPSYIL
Sequence of human Peroxisome Proliferator-activated Receptor alpha (PPARa), PPARA (gene 5465) (Q07869 whole entry, looked up, the tested form may be a part): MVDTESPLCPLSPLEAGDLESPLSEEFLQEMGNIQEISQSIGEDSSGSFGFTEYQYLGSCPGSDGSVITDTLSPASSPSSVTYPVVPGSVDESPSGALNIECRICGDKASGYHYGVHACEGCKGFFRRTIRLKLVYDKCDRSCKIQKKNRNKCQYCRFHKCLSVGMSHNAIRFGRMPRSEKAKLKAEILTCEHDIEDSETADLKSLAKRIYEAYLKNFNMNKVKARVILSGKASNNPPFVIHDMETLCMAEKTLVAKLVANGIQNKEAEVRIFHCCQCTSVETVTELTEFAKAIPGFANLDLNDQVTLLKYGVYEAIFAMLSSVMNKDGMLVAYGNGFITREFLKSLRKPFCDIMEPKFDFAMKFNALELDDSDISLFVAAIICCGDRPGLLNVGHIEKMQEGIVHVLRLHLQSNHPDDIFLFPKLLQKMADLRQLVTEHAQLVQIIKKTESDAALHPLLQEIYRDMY
Sequence of human Retinoic Acid Receptor gamma (RARg), RARG (gene 5916) (P13631 whole entry, looked up): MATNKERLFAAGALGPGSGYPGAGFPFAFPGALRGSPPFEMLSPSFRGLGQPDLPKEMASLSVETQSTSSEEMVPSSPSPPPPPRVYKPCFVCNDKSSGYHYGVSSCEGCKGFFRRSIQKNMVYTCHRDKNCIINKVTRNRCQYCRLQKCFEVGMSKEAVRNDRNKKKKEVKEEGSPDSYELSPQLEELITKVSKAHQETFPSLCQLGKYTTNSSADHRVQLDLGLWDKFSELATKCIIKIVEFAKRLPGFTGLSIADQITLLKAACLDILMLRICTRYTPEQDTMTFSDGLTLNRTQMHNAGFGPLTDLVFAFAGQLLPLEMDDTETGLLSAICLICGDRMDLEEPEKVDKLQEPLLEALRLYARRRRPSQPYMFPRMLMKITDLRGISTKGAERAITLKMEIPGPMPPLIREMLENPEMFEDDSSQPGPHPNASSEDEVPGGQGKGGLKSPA
Sequence of Nuclear receptor subfamily 1 group I member 2 (Homo sapiens) (O75469 whole entry, looked up, the tested form may be a part): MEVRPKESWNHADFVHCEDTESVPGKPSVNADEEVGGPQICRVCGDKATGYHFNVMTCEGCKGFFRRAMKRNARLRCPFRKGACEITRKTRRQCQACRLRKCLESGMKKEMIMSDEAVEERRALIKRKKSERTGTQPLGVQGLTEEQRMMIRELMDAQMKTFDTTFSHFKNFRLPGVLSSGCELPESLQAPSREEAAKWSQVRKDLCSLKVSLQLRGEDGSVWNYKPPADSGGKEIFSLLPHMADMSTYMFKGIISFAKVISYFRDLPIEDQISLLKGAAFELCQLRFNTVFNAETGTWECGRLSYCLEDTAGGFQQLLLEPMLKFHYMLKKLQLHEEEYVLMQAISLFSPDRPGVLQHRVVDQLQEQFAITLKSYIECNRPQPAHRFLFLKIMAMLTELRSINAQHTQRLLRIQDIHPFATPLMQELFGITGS

As for `CC=Cc1ccc(O)c(OC)c1`, the outcome in assay [1], in assay [2], in [3], in assay [4], in assay [6] and in [7] was inactive. The compound was called inactive in [8], in assay [9], in [10], in [11], in assay [12] and in assay [13]. The outcome in assay [14] was inactive. Further, the AC50 in assay [5] was 61.5 µM (active).
Consider `COc1cc(C=O)ccc1O`, for which the result in assay [15], in assay [2], in assay [4], in assay [8], in assay [9] and in assay [16] was inactive. The result in [10], in [11], in assay [12] and in [14] was inactive.
Take `Cc1cccc([N+](=O)[O-])c1C`: the result in assay [2], in assay [4], in [5], in assay [7], in [9] and in [17] was inactive. In addition, the result in assay [10], in [11], in assay [12], in [13] and in assay [18] was inactive. The figures for the AC50 in assay [6] and in assay [16] were 5.4 µM (active) and 53.4 µM (active), respectively.
As to `CCCCCCCCCCC`, the compound was classed as inactive in assay [1], in assay [2], in assay [4], in [7], in assay [10] and in assay [11]. The outcome in assay [12] and in assay [18] was inactive.
As for `Cc1ccc(C(C)C)c(O)c1`, the outcome in assay [1], in assay [2], in [3], in [4], in assay [5] and in assay [6] was inactive. Besides, the compound was called inactive in assay [7], in assay [8], in assay [9], in [17], in assay [10] and in assay [11]. Besides, the result in [12] and in [14] was inactive. In addition, the AC50 in [16] is 40.6 µM (active).
For the compound `CCCCCCC(=O)OCC`, the compound was classed as inactive in assay [15], in assay [2], in assay [3], in [19], in assay [4] and in assay [7]. Further, the outcome in assay [9], in assay [17], in [10], in assay [11], in assay [12] and in assay [14] was inactive. In addition, the outcome in assay [18] was inactive. The AC50 was 57.3 µM (active) in assay [6] and 32.5 µM (active) in assay [16].

As a reminder, the AC50 is the midpoint of the concentration-response curve, whichever way the signal moves.

These data come from PubChem BioAssay (EPA / NIEHS).
